Experiment [1] can be described thus: qHTS assay to identify small molecule HDAC inhibitors (AID 1259364).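 Note: wild-type HCT-116 cells with endogenous class I/II HDAC activity; top concentration of the series differs between compounds; nearly all actives have a fitted effect of over 45% in size.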 Summed up: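 HCT-116 wt cells, 1,500/well, overnight attach. Compounds (DMSO) 2 h, 37 °C. HDAC-Glo I/II, 30 min RT. Luminescence.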
Experiment [2] in a line: qHTS assay to identify small molecule HDAC inhibitors - cell viability counter screen (AID 1259365). Note: nearly all actives have a fitted effect of over 50% in size. Note: potency is the fitted concentration of half-maximal effect. The essentials:
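Measured quantity is CellTiter-Glo luminescence from wild-type HCT-116 cells after compound incubation of 2hr at 37C, 5% CO2; reagent developed 30min at room temperature.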

Experiment [3] in a line: qHTS assay to identify small molecule antagonists of the sonic hedgehog signaling (Shh) pathway - cell viability counter screen (AID 1259367). Note: nearly all actives have a fitted effect of over 55% in size. Note: potency is the fitted concentration of half-maximal effect. The essentials:
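CellTiter-Fluor signal in conditioned medium-stimulated 3T3 Gli1-Luc cells, 23 hr compound exposure, 37C.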

Experiment [4] deals with Estrogen receptor beta (Homo sapiens) (UniProt Q92731). In words: qHTS assay to identify small molecule agonists of the estrogen receptor beta (ER-beta) signaling pathway (AID 1259377; active = well fitted activation curve with a large enough effect in the signal ratio in the repeat runs, not every such curve was filed as active; the % refers to the signal ratio). The essentials: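 Reporter cells (HEK293T, ER-beta-UAS-bla) receive compounds or DMSO after a 6 hr pre-incubation. They then incubate 16 hr at 37C/5% CO2, and fluorescence from LiveBLAzer B/G substrate is measured after 2 hours at room temperature.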
Estrogen receptor beta (Homo sapiens), sequence (Q92731 whole entry, looked up): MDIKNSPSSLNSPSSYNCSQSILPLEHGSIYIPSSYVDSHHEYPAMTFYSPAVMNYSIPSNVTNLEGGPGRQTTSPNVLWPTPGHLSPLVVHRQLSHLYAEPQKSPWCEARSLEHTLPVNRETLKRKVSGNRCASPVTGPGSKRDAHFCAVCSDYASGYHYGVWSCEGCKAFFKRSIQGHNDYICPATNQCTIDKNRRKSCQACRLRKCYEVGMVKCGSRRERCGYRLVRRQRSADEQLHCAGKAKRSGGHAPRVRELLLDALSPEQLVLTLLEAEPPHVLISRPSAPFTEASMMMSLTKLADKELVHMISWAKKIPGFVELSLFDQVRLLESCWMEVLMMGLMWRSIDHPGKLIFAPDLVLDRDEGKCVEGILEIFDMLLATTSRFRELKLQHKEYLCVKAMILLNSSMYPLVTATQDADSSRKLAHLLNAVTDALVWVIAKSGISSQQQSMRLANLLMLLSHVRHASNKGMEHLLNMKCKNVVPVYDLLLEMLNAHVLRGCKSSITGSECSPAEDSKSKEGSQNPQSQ

Experiment [5] shares this target. As to the kind of experiment: qHTS assay to identify small molecule antagonists of the estrogen receptor beta (ER-beta) signaling pathway (AID 1259378; active = well fitted inhibition curve with a large enough effect in the signal ratio in the repeat runs, not every such curve was filed as active; the % refers to the signal ratio; note: potency is the fitted concentration of half-maximal effect). The essentials: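 Antagonist mode: compounds added to beta-lactamase reporter HEK293T ER-beta-UAS cells stimulated with E2 (1nM final), 16 hr at 37C. LiveBLAzer B/G FRET substrate, 2 hours room temperature, fluorescence read-out.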

The nature of experiment [6]: qHTS assay to identify small molecule agonists of the androgen receptor (AR) signaling pathway in the presence of an antagonist - cell viability counter screen (AID 1259379). Note: nearly all actives have a fitted effect of over 25% in size. Note: potency is the fitted concentration of half-maximal effect. Summed up:
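Each compound was tested at 15 concentrations on MDA-kb2 cells in the presence of 3.0uM nilutamide. Viability was measured by CellTiter-Fluor fluorescence after a 16 hr incubation at 37C in a CO2-free atmosphere.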

Experiment [7] in a line: qHTS assay to identify small molecule antagonists of the estrogen receptor beta (ER-beta) signaling pathway - cell viability counter screen (AID 1259382). Note: nearly all actives have a fitted effect of over 55% in size. Note: potency is the fitted concentration of half-maximal effect. Summed up:
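CellTiter-Glo ATP luminescence measured after the LiveBLAzer read in the same wells; ER-beta-UAS-bla HEK293T cells, 16 hr compound treatment with 1nM 17-beta-estradiol agonist at 37C, 5% CO2.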

The nature of experiment [8]: qHTS assay to identify small molecule agonists or antagonists of the thyroid stimulating hormone receptor (TSHR) signaling pathway - wild type cell line counter screen (AID 1259384; calls by dose curve). The essentials: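 Counter screen in untransfected Hek293: compounds (15-point titration, triplicate) plus phosphodiesterase inhibitor Ro20-1724 added after 18 h plating; 30 min RT. Intracellular cAMP via competitive d2/cryptate immunoassay, 1 h incubation.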

The target of experiment [9] is Estrogen receptor (Homo sapiens) (UniProt P03372). As to the kind of experiment: qHTS assay to identify small molecule antagonists of the estrogen receptor alpha (ER-alpha) signaling pathway using the BG1 cell line in the presence of 0.1 nM 17-beta-estradiol (AID 1259244). Note: nearly all actives have a fitted effect of over 50% in size. Note: potency is the fitted concentration of half-maximal effect. Summed up:
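Luciferase signal from VM7Luc4E2 ERE-reporter cells, co-dosed with test compound and 0.1 nM final 17beta-estradiol for 22 h, read with ONE-Glo.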

The nature of experiment [10]: qHTS assay to identify small molecule agonists of the sonic hedgehog signaling (Shh) pathway (AID 1259368; calls by dose curve;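 note: NIH/3T3-derived 3T3Gli1-Luc cells carrying a stable Gli1-driven firefly luciferase reporter; series mostly up to about 92 µM; nearly all actives have a fitted effect of over 15% in size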). The essentials:
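Following a 24 hr incubation with DMSO-dissolved compounds at 37 C, 5% CO2, Gli1-Luc NIH/3T3-derived cells received luciferase reagent for 30 min at room temperature prior to luminescence measurement.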

Experiment [11] in a line: qHTS assay to identify small molecule agonists of the estrogen receptor beta (ER-beta) signaling pathway - cell viability counter screen (AID 1259380). Note: nearly all actives have a fitted effect of over 30% in size. Note: potency is the fitted concentration of half-maximal effect. The essentials:
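Compounds dissolved in DMSO were pin-transferred onto ER-beta-UAS-bla HEK293T cells that had settled 6 hr, and exposure ran 16 hr at 37C. Following the reporter read, CellTiter-Glo luminescence after 30 min at room temperature indicated cytotoxicity.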

Experiment [12] deals with Estrogen receptor (Homo sapiens) (UniProt P03372). In words: qHTS assay to identify small molecule agonists of the estrogen receptor alpha (ER-alpha) signaling pathway in the presence of an antagonist (AID 1259383; calls by dose curve; note: top concentration of the series differs between compounds; nearly all actives have a fitted effect of over 15% in size). The essentials: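 Luminescent ERE-luciferase reporter, VM7Luc4E2 cells (endogenous ER-alpha); 10.0nM ICI-182,780 final; 15-point compound titration; 22hr at 37C; ONE-Glo, 30min RT.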
Estrogen receptor (Homo sapiens), sequence (P03372 whole entry, looked up): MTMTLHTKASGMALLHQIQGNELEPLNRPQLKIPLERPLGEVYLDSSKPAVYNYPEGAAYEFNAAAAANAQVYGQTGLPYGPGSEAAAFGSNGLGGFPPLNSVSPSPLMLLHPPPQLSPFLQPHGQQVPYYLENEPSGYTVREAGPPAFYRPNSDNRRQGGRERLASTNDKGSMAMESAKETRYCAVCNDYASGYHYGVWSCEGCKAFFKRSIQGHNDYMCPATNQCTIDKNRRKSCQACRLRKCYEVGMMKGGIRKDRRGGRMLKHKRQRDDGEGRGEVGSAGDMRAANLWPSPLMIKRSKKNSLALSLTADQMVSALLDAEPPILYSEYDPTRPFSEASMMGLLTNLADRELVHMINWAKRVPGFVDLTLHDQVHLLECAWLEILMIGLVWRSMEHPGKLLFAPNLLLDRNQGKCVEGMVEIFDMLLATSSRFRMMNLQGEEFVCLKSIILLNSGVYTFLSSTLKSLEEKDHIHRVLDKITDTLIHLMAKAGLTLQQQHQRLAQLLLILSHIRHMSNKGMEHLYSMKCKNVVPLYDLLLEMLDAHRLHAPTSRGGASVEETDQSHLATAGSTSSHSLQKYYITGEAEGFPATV

Experiment [13] in a line: qHTS assay to identify small molecule agonists of the estrogen receptor alpha (ER-alpha) signaling pathway in the presence of an antagonist - cell viability counter screen (AID 1259386).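 Note: cells exposed to compounds for 22 h at 37 °C before the viability read; nearly all actives have a fitted effect of over 30% in size.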 Note: potency is the fitted concentration of half-maximal effect. Summed up:
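Using estrogen-depleted VM7Luc4E2 cells, the 15-concentration compound series was applied together with 10.0nM ICI-182,780 and incubated 22hr at 37C/5% CO2. Cell viability was then scored by CellTiter-Fluor.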

Experiment [14] can be described thus: qHTS assay to identify small molecule antagonists of the sonic hedgehog signaling (Shh) pathway (AID 1259369; calls by dose curve; note: nearly all actives have a fitted effect of over 45% in size; note: potency is the fitted concentration of half-maximal effect). The essentials: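 Read-out is luminescence from a firefly luciferase gene controlled by the Gli1 response element, in 3T3Gli1-Luc cells pre-incubated 4hr then exposed to compounds and conditioned medium for 24hr.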
In experiment [15] the target is Androgen receptor (Homo sapiens) (UniProt P10275). As to the kind of experiment: qHTS assay to identify small molecule agonists of the androgen receptor (AR) signaling pathway in the presence of an antagonist (AID 1259381; calls by dose curve; note: nearly all actives have a fitted effect of over 15% in size). The essentials: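 Plated MDA-kb2 cells (3,000/well) were pre-incubated 5hr, given nilutamide (3.0uM final) or buffer, then dosed with compounds in DMSO at 15 concentrations. Luciferase activity was quantified by luminescence after 16hr at 37C.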
Androgen receptor (Homo sapiens), sequence (P10275 whole entry, looked up): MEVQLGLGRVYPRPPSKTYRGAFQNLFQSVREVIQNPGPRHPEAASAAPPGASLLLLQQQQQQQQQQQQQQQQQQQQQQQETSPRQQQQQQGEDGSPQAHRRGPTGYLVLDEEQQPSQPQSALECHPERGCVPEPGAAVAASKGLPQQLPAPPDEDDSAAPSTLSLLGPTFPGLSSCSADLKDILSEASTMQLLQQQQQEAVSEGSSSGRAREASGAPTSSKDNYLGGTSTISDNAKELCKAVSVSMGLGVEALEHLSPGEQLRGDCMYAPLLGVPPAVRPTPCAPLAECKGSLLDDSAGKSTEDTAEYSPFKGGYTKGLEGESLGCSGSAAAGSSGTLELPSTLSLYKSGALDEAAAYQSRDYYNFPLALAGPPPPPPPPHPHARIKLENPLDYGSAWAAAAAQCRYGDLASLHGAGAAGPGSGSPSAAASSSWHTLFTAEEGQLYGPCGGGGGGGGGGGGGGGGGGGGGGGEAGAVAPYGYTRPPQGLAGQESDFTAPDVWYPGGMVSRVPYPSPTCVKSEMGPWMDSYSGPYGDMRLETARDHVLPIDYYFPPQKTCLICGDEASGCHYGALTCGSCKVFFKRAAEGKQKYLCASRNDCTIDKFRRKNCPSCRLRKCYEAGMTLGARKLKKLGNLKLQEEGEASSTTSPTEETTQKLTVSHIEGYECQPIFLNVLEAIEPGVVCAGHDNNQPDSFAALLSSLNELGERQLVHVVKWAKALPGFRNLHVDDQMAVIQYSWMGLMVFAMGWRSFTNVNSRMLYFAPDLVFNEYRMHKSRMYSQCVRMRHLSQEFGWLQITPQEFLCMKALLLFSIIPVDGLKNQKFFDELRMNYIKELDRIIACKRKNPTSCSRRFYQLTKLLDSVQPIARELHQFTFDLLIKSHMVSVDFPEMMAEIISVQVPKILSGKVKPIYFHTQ

Experiment [16] can be described thus: qHTS assay to identify small molecule phospholipidosis (PLD) inducers (AID 1259344; active = well fitted curve in the direction sought with a large enough effect; an effect the other way counts as inactive or inconclusive). The essentials: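 Accumulated phospholipid, stained red by LipidTOX during 24 h compound treatment of HepG2 cells at 37 C, is quantified from images as pit number and intensity, normalised per cell using Hoechst-stained nuclei.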
Experiment [17] is described as follows: qHTS assay to identify small molecule agonists of the sonic hedgehog signaling (Shh) pathway - cell viability counter screen (AID 1259366). Note: nearly all actives have a fitted effect of over 50% in size. Note: potency is the fitted concentration of half-maximal effect. Summed up: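 In quantitative high-throughput format, 3T3 Gli1-Luc cells were exposed to compounds for 24hr and multiplexed for viability using CellTiter-Fluor, incubated 1hr at 37C before the fluorescence read.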
The target in experiment [18] is Thyrotropin receptor (Homo sapiens) (UniProt P16473). As to the kind of experiment: qHTS assay to identify small molecule antagonists of the thyroid stimulating hormone receptor (TSHR) signaling pathway (AID 1259385; calls by dose curve; note: nearly all actives have a fitted effect of over 20% in size; note: potency is the fitted concentration of half-maximal effect). Summed up: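 Antagonist mode: compound-treated TSHR-expressing HEK293 cells were stimulated with 1.5 ng/mL TSH (final) in presence of Ro20-1724 for 30 min at RT. HTRF cAMP detection after 1 h; each compound tested at 15 concentrations, triplicate.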
Thyrotropin receptor (Homo sapiens), sequence (P16473 whole entry, looked up): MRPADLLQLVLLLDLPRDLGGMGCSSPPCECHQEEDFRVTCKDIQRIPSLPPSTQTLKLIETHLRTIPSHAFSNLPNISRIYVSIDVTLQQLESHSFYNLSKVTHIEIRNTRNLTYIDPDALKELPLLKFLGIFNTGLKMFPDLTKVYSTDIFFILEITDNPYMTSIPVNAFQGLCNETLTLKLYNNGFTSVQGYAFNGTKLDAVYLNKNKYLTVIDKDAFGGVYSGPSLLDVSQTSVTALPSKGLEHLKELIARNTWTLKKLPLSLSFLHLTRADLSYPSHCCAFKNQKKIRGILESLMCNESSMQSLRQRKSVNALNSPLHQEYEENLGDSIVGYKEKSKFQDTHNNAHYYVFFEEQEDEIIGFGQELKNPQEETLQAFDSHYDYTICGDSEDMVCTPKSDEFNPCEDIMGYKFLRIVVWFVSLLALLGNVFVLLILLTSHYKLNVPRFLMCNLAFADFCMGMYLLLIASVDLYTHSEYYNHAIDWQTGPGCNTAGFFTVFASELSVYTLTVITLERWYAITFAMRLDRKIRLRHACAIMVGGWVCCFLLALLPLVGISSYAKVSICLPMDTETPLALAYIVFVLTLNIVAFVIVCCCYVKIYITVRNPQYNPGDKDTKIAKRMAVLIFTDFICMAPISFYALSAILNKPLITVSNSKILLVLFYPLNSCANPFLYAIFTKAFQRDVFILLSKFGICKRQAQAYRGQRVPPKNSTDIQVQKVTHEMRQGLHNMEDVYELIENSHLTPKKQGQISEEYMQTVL

Experiment [19] concerns the target Androgen receptor (Homo sapiens) (UniProt P10275). As to the kind of experiment: qHTS assay to identify small molecule antagonists of the androgen receptor (AR) signaling pathway using the MDA cell line in the presence of 0.5 nM R1881 (AID 1259243). Note: potency is the fitted concentration of half-maximal effect; nearly all actives have a fitted effect of over 50% in size. Summed up: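 Luminescence from an AR/GR-responsive MMTV-luciferase construct in MDA-kb2 breast carcinoma cells, read 30 min after ONE-Glo, following 16 hr co-treatment with compounds and 0.5 nM R1881.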

Inconclusive results are not listed. Activity calls are given as the source filed them. Unless noted, calls come from the whole dose curve; as a rule, active = well fitted curve in the direction sought with a large enough effect in the repeat runs; inconclusive = weak or mixed curves; inactive = no such curve, though single readings can be large; an effect the other way counts as inactive or inconclusive.

We go through 14 compounds from PubChem BioAssay (Tox21).

In the case of `CCc1cc(SCc2sc(-c3ccc(C(F)(F)F)cc3)nc2CN2CCN(c3ccc(OC)cc3)CC2)ccc1OCC(=O)O`, the Potency entry in experiment [1], in experiment [3] and in experiment [4] was “inactive” in each case. The Potency in [2] was 24.3 µM (active); in [5] it was 5.45 µM (active); in [6], 43.3 µM (active); in experiment [7], 4.33 µM (active). In [8], the result was inactive.
As for `NNc1nc(-c2ccc(N)cc2)cs1`, the Potency result in [9], in [1], in experiment [2], in experiment [10], in [4] and in experiment [5] was “inactive” each time. Moreover, the Potency entry in experiment [12] is “inactive”. In addition, the Potency in [11] was 15.4 µM (active); in experiment [13], 30.6 µM (active). In experiment [8], the call was inactive.
As to `CN1CCN(CCC(=O)N2c3ccccc3Sc3ccc(C(F)(F)F)cc32)CC1`, the Potency result in [9], in experiment [1], in experiment [2], in experiment [10], in experiment [15] and in [12] was “inactive” throughout. In addition, the Potency entry in [13] is “inactive”. Also, the Potency in experiment [14] was 3.35 µM (active); in [5] it was 21.1 µM (active); in experiment [6], 29.8 µM (active); in [11], 13.3 µM (active). Besides, the compound was classed as inactive in [8].
As to `O=C(Nc1cccc(C(F)(F)F)c1)c1cc(Br)cc(Br)c1O`, the Potency in [9] is 4.86 µM (active); in experiment [14] it was 1.72 µM (active); in [6], 4.33 µM (active). The Potency entry in experiment [16], in experiment [2], in experiment [17], in [12] and in experiment [18] was “inactive” each time. Besides, the result in experiment [8] was inactive.
As to `N#CSc1ccc(N)c([N+](=O)[O-])c1`, the Potency is 30.8 µM (active) in experiment [19]; 30.8 µM (active) in experiment [3]; 12.3 µM (active) in experiment [14]; 19.4 µM (active) in experiment [5]; 54.8 µM (active) in experiment [6]; 61.5 µM (active) in experiment [18]. Besides, in experiment [13], the Potency is 48.9 µM (active). Moreover, the Potency result in experiment [1], in [2], in experiment [10], in experiment [15] and in experiment [12] was “inactive” throughout. In experiment [8], the compound was classed as inactive.
As for `OCCN(CCO)c1nc(N2CCCCC2)c2nc(N(CCO)CCO)nc(N3CCCCC3)c2n1`, the Potency result in [16], in experiment [1], in [2], in experiment [10], in [15] and in [7] was “inactive” in each case. Further, the Potency entry in [12] is “inactive”. In addition, the Potency in experiment [14] was 2.11 µM (active).
Turning to `C=CC(=O)OCCn1c(=O)n(CCOC(=O)C=C)c(=O)n(CCOC(=O)C=C)c1=O`, the Potency result in experiment [1] and in experiment [18] was “inactive” throughout. The Potency in experiment [17] was 10.9 µM (active); in [3], 21.7 µM (active); in [14], 5.45 µM (active); in experiment [6] it was 21.7 µM (active); in experiment [13] it was 48.6 µM (active).
In the case of `CC1=C(C(=O)OC(C)C)C(c2cccc([N+](=O)[O-])c2)C(C(=O)OC2CN(C(c3ccccc3)c3ccccc3)C2)=C(N)N1` (stereo not given), the Potency entry in experiment [16], in [1], in experiment [2], in experiment [10], in experiment [12] and in experiment [18] was “inactive” throughout. Moreover, the Potency in experiment [17] is 23.7 µM (active); in experiment [3], 26.6 µM (active); in experiment [14], 29.8 µM (active); in experiment [5], 16.8 µM (active). In addition, the compound was classed as inactive in experiment [8].
In the case of `O=C(Oc1cccc2cccnc12)c1ccccc1`, the Potency result in experiment [16], in experiment [2], in experiment [10], in [14], in experiment [4] and in experiment [6] was “inactive” in each case. Further, the Potency entry in experiment [12], in experiment [18] and in experiment [13] was “inactive” each time. Also, the Potency in experiment [17] was 1.5 µM (active); in experiment [11] it was 10.6 µM (active).
For the compound `O=[N+]([O-])c1cc(Cl)c(Cl)c(Cl)c1Cl`, the Potency result in experiment [2], in experiment [3], in experiment [10], in experiment [14], in experiment [11] and in [7] was “inactive” throughout. The Potency result in experiment [18] and in experiment [13] was “inactive” each time. Further, the Potency in [17] and in [6] was 24.2 µM (active) each time. In addition, the result in experiment [8] was inactive.
As for `C=C(C)C(=O)OCC(O)COc1ccc(C(C)(C)c2ccc(OCC(O)COC(=O)C(=C)C)cc2)cc1` (stereo not given), the Potency is 21.7 µM (active) in experiment [9], 48.6 µM (active) in experiment [14] and 30.6 µM (active) in experiment [6]. The Potency result in experiment [2], in experiment [10] and in [12] was “inactive” in each case.
With `CCN(CCC#N)c1ccc(N=Nc2c(Cl)cc([N+](=O)[O-])cc2Cl)cc1`, the Potency entry in experiment [9], in experiment [1], in [2], in experiment [17], in experiment [10] and in [14] was “inactive” throughout. For the same compound, the Potency entry in experiment [12] and in [18] was “inactive” in each case. Moreover, the Potency was 17.2 µM (active) in [6] and 8.63 µM (active) in experiment [13]. The compound was called inactive in experiment [8].
As for `O=C1C=CC(=O)N1c1ccc(Cc2ccc(N3C(=O)C=CC3=O)cc2)cc1`, the Potency entry in experiment [2], in experiment [12] and in experiment [13] was “inactive” each time. Also, the Potency was 21.7 µM (active) in experiment [3], 48.6 µM (active) in experiment [6], 48.6 µM (active) in [11] and 48.6 µM (active) in experiment [18]. Besides, the compound was classed as inactive in [8].
As for `CNCc1cc(F)ccc1Oc1ccc(Cl)c(Cl)c1`, the Potency in experiment [9] is 54.5 µM (active); in experiment [14], 12.2 µM (active); in experiment [6], 54.5 µM (active); in [11] it was 27.3 µM (active). The Potency entry in [2], in experiment [10], in experiment [4], in experiment [12] and in [18] was “inactive” in each case. Moreover, the result in experiment [8] was inactive.
